Bioassay records deposited in PubChem by several laboratories.
p47phox inh – inhibitors of human p47phox binding | inhibition, % at 24.7 µM | p47phox/p22phox peptide binding, fluorescence polarization, 2 h | AID 1274 | P14598 | 0.53% of 220,000 active
Bim-Mcl-1 – disrupts Bim peptide binding to human Mcl-1. Q07820. 0.1% of 190,000 active. Bead-based flow cytometry, Bim peptide-Mcl-1 binding. AID 1009. inhibition, % at 10 µM; in the data active means inhibition above about 40%
14-3-3 Bad inh – disrupts binding of bovine 14-3-3 zeta to phospho-Bad peptide; TR-FRET 14-3-3zeta/Dy647-pBad peptide displacement, 1 h; inhibition, % at 21.7 µM; AID 781; 0.71% of 220,000 active; P63103;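 active means inhibition above about 70%, limit read from the data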
eIF4E-4G inh – eIF4E/eIF4G interaction inhibition in translation initiation. P63073+Q04637. TR-FRET eIF4E-eIF4GI(517-606) binding, 2 h. inhibition, % at 21.7 µM. 0.37% of 220,000 active
Target sequence (P63073 whole entry, looked up): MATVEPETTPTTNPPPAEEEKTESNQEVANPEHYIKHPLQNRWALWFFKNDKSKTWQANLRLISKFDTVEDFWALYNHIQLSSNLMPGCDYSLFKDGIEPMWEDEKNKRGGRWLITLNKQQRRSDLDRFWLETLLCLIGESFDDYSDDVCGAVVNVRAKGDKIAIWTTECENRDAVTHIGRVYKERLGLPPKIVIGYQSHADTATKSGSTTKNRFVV
Target sequence (Q04637 whole entry, looked up): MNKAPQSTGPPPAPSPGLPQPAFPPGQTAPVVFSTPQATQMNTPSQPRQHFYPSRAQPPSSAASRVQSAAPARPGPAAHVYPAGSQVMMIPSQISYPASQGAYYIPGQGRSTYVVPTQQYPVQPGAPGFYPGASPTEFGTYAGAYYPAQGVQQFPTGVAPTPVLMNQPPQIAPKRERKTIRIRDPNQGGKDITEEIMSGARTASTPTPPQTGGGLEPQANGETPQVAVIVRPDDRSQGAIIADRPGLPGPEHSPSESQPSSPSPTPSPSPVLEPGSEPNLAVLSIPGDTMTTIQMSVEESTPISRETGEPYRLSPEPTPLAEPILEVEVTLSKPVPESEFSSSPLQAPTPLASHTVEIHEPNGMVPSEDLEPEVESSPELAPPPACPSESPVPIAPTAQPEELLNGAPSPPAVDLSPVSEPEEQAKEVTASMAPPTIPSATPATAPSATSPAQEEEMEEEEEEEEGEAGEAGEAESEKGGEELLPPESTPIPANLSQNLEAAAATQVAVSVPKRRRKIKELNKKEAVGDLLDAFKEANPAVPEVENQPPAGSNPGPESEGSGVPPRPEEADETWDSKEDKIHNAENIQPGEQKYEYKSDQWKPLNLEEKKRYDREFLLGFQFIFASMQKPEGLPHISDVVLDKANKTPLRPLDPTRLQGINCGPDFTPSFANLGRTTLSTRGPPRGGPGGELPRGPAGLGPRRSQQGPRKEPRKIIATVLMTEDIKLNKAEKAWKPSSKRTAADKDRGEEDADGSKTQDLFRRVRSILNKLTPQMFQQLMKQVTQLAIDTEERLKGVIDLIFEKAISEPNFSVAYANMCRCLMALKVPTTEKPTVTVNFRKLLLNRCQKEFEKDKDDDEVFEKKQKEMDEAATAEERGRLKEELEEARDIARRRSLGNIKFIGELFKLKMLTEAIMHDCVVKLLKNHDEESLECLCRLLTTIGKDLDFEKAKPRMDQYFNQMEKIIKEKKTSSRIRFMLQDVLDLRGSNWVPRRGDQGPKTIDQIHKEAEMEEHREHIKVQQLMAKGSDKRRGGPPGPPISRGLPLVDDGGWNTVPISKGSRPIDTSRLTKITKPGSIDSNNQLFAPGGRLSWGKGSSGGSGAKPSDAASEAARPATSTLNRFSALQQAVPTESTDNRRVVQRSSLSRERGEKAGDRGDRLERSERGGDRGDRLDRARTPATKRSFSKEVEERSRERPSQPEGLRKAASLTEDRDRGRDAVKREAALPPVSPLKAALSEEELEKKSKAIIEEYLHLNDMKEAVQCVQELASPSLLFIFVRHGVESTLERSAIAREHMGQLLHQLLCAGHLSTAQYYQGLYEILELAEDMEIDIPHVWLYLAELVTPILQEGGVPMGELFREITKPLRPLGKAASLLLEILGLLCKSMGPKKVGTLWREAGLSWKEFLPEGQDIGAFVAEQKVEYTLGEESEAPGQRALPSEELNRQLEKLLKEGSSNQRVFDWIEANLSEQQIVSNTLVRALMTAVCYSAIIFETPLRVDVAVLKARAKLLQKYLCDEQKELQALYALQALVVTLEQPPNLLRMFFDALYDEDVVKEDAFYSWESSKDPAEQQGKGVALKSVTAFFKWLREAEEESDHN
Mcl1-Noxa inh – Mcl-1/Noxa interaction inhibition; Q07820; TR-FRET Mcl-1/Noxa peptide binding, 2 h; inhibition, % at 21.7 µM; 1.5% of 220,000 active; AID 1022;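 active means compounds that cut the protein-peptide binding signal by more than 50% relative to plate controls in a single-dose test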;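 further: His-tagged Mcl-1 with rhodamine Noxa BH3 peptide and terbium anti-His antibody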
Mcl1 Bid PPI – disrupts binding of human Mcl-1 to Bid peptide; Q07820; TR-FRET Mcl-1/Bid-Dy647 peptide binding, 1536-well; inhibition, % at 21.7 µM; 0.97% of 220,000 active;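 active means compounds that cut the binding signal by more than half at the single screening dose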;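 further: His-tagged Mcl-1 with europium anti-His antibody binding Bid BH3 peptide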
Each line names hits and unclear results; the compound was inactive in the other large screens; [ ] = remark or other dose. Shown are actives, neighbours in structure and some others; about 3.3% of the full set was active somewhere.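 How the source made its calls, unless noted: active means inhibition above about 30% (limit read from the data); inactive means the rest.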

CCOC(=O)C1CCN(c2ccc(C(N)=O)cc2[N+](=O)[O-])CC1	none
COc1ccc(-c2nc3cc([N+](=O)[O-])ccc3o2)cc1	none
O=[N+]([O-])c1ccccc1/C=C/C=N/n1c(-c2ccc(Cl)cc2)n[nH]c1=S	14-3-3 Bad inh 79
CC(=O)c1cccc(NC(=O)C(C)N2CCc3ccccc3C2)c1 (centres undefined)	none (no result: Bim-Mcl-1)
Cc1cc2nc(-c3ccc(SCC(=O)N4CCN(C(=O)c5ccco5)CC4)nc3)[nH]c2cc1C	Mcl1-Noxa inh 71
COc1ccc(Nc2ccc(S(=O)(=O)N3CCCCC3)cc2[N+](=O)[O-])cc1	14-3-3 Bad inh 85
O=C(CSc1ccccc1F)NC(=O)NCc1ccco1	Mcl1-Noxa inh 52
N#Cc1c(Nc2cccc(F)c2)sc2c(O)cc(=O)[nH]c12	Mcl1-Noxa inh 54
CCCn1c(=C(C#N)C#N)s/c(=C2\C=Cc3ccccc3N2CC)c1=O	p47phox inh 36.9
CCOC(=O)CC(NC(=O)c1ccc(C)cc1)c1ccc(OC)cc1 (centres undefined)	none
COc1ccccc1N(C)S(=O)(=O)c1ccc(C(=O)NC(C)(C)C)cc1	p47phox inh 179
Cc1c(Cc2ccccc2)c(=O)oc2cc(O)ccc12	none (no result: Bim-Mcl-1)
CC(C)[C@H](NC(=O)NCCC1=CCCCC1)C(=O)O	Mcl1 Bid PPI 94 (no result: Bim-Mcl-1)
Cc1c(NC(=O)C(C)OC(=O)c2c3c(nc4ccccc24)CCC3)c(=O)n(-c2ccccc2)n1C (centres undefined)	Mcl1-Noxa inh 54
CCCCC(=O)Nc1ccc2oc(-c3ccncc3)nc2c1	eIF4E-4G inh 55
Cc1cccc(NC(=O)c2cc(NC(=O)C3CCCCC3C(=O)O)ccc2N2CCCCC2)c1 (centres undefined)	none
COc1cc(CC(=O)NCCc2ccc(S(N)(=O)=O)cc2)cc(OC)c1OC	eIF4E-4G inh 81.3
COc1ccccc1C(=O)NC(=S)NNC(=O)c1sc2ccccc2c1Cl	Mcl1 Bid PPI 73
NC(=O)Cn1c(=O)n(C2CCCCC2)c(=O)c2c3c(sc21)CCCCC3	none
O=CN/C=C/c1cc(O)ccc1O	Mcl1-Noxa inh 57 (no result: Bim-Mcl-1)
CCOC(=O)c1c(C)oc2c1c(C(c1ccccc1)N1CCOCC1)c(O)c1ccccc12 (centres undefined)	Mcl1-Noxa inh 58, Mcl1 Bid PPI 60
O=C(CSCc1cccc(Br)c1)N1CCOCC1	none
N/C(=N\OCc1ccc([N+](=O)[O-])cc1)c1ccncc1	none
COc1ccc(CC(=O)NNC(=O)c2nn(Cc3ccccc3)c(=O)c3ccccc23)cc1OC	p47phox inh 142 (no result: Bim-Mcl-1)
O=C1ON=C(c2ccccc2)/C1=C/c1cccnc1	none
O=C(NNC(=O)c1ccccc1Cl)c1ccco1	none (no result: Bim-Mcl-1)
O=C(c1ccccc1O)N1CCOCC1	none (no result: Bim-Mcl-1)
Nc1cc2c(cc1[N+](=O)[O-])OCO2	Mcl1-Noxa inh 79.3 (no result: p47phox inh)
NC(=O)/C(=C\c1ccccc1)NC(=O)c1ccc(NC(=O)c2ccccc2)cc1	none (no result: Bim-Mcl-1)
CCOC(=O)c1ccc2c(c1)C1C=CCC1C(C(=O)O)N2 (centres undefined)	eIF4E-4G inh 47.0, Mcl1-Noxa inh 103.7, Mcl1 Bid PPI 62.1
CC(=O)n1cc(C(C[N+](=O)[O-])SCCN)c2ccccc21 (centres undefined)	Mcl1-Noxa inh 53, Mcl1 Bid PPI 53
Cc1cc(-c2nnc(CCC(=O)N3CCN(Cc4cccnc4)CC3)o2)c(C)o1	p47phox inh 133.4
O=C(COc1ccccc1)N/N=C/c1cc2c(cc1[N+](=O)[O-])OCO2	none
CN(C)c1ccc(N/C(N)=N/c2nc(C(F)(F)F)cc(C(F)(F)F)n2)cc1	Mcl1-Noxa inh 61
CC(C)OC(=O)C1CC(C)(O)C(=O)C(C(=O)OC(C)C)C1c1ccc([N+](=O)[O-])cc1 (centres undefined)	none
CC(C)c1ccc(C(=O)NCc2ccc(Cl)cc2)cc1	eIF4E-4G inh 31[fluorescence artefact?]
O=c1c(Cc2c(F)cccc2Cl)c(O)ccn1CCc1c[nH]c2ccccc12	none
Cc1ccc(NC(=O)c2cc(N3C(=O)CCC3=O)ccc2N2CCOCC2)cc1	none
CCOC(=O)c1ccc(NC(=O)CSc2nnc(Cn3c(=O)sc4ccccc43)n2C)cc1	p47phox inh active
COc1ccc(C(C(=O)NC2CCCCC2)N(Cc2ccco2)C(=O)CNC(=O)c2ccco2)cc1 (centres undefined)	none
CC(C)(CN1CCN(C(c2ccccc2)c2ccccc2)CC1)NS(=O)(=O)c1ccccc1	none (no result: Bim-Mcl-1)
O=C1ON=C(c2ccccc2)/C1=C/c1ccc(OS(=O)(=O)c2ccccc2)cc1	Mcl1-Noxa inh 72
CCCCNC(=O)C1CCCN1C(=O)Nc1ccccc1 (centres undefined)	none
CCN(C(=O)COC(=O)C1CCN(S(=O)(=O)c2cccs2)CC1)c1ccccc1	none
O=C(O)c1ccc(S(=O)(=O)Nc2cccc(CP(=O)(c3ccccc3)c3ccccc3)c2)cc1	none (no result: Bim-Mcl-1)
COc1ccc(S(=O)(=O)/N=C2/C=CC(=O)C(C)=C2C)cc1	Mcl1-Noxa inh 67
CC1CN(Cc2c(O)ccc3c(=O)c(-c4ccccc4)coc23)CC(C)O1 (centres undefined)	none
CSc1ccc(S(=O)(=O)Nc2ccc(S(=O)(=O)Nc3ccc(C)cc3)cc2)cc1	none
CC(=O)Nc1ccc(/C=N/NC(=O)c2cc(-c3ccco3)nc3ccccc23)cc1	none (no result: Bim-Mcl-1)
CC1=NOC(=O)/C1=C/c1ccc(N(C)C)cc1	p47phox inh 181
COc1ccc(-c2cc(C(=O)NCC3CCCO3)c3cc(C)ccc3n2)cc1 (centres undefined)	14-3-3 Bad inh 77
COc1cc(/C=N/NC(=O)CNc2n[nH]c(=O)[nH]c2=O)ccc1O	none
Cc1cc(C)c(C)c(OCCCCn2cnc3ccccc3c2=O)c1	none (no result: Mcl1-Noxa inh)
FC(F)(F)c1ccc2c(c1)NCC1CCCN21 (centres undefined)	p47phox inh 51
CCCCNC(=O)C1CCN(C/C(C)=C/c2ccccc2)CC1	14-3-3 Bad inh 71
CN(C)/N=C/c1ccc(P(c2ccc(/C=N/N(C)C)o2)c2ccc(/C=N/N(C)C)o2)o1	none
CC1(C)C(=O)Nc2ccccc2N1C(=O)COC(=O)C1CCCCC1	p47phox inh 31.9
S=C(Nc1ccc(Nc2ccccc2)cc1)NN1CCOCC1	none (no result: Bim-Mcl-1)
O=C(Cn1nc(-c2cccc(Cl)c2)ccc1=O)Nc1ccc(C(=O)NC2CC2)cc1	none
CCOc1c(Cl)cc(CNc2ccc(N3CCCC3)cc2)cc1OC	Mcl1-Noxa inh 88.4
Cn1c(=O)c(C(=O)NCCO)c(O)c2ccccc21	none
